Assay results taken from PubChem BioAssay AID1159580 (chemical genetic matrix, 2015).
Out of some 5,500 compounds screened, about 2,000 (36%) were called active. Another 18% or so got no clear call; they are omitted. No stated cut-off is given here; in the data, active means normalized growth mostly below about 0.91 (no sharp cut-off); inconclusive means no clear call, values can overlap the other calls; inactive means mostly above about 0.92. Some of the results follow.

Experiment: chemical genetic growth profiling, strain panel (AID 1159580);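 further: tested at 20 µM; growth read once vehicle control cultures reached saturation at 30 °C; 1 = growth at the plate median or of vehicle wells; lower values mean less growth of the strain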
Conditions: growth OD
[1] = S. cerevisiae deletion strains, locus YAL013W, strain DEP1, active compounds read low
[2] = S. cerevisiae deletion strains, locus YBR229C, strain ROT2, active compounds read low
[3] = S. cerevisiae deletion strains, locus YDL101C, strain DUN1, active compounds read low
[4] = S. cerevisiae deletion strains, locus YDL134C, strain PPH21, active compounds read low
[5] = S. cerevisiae deletion strains, locus YDR150W, strain NUM1, active compounds read low
[6] = S. cerevisiae deletion strains, locus YEL061C, strain CIN8, active compounds read low
[7] = S. cerevisiae deletion strains, locus YGR229C, strain SMI1, active compounds read low
[8] = S. cerevisiae deletion strains, locus YHR030C, strain SLT2, active compounds read low
[9] = S. cerevisiae deletion strains, locus YJR043C, strain POL32, active compounds read low
[10] = S. cerevisiae deletion strains, locus YJR075W, strain HOC1, active compounds read low
[11] = S. cerevisiae deletion strains, locus YLR039C, strain RIC1, active compounds read low
[12] = S. cerevisiae deletion strains, locus YLR262C, strain YPT6, active compounds read low
[13] = S. cerevisiae deletion strains, locus YMR263W, strain SAP30, active compounds read low
[14] = S. cerevisiae deletion strains, locus YMR307W, strain GAS1, active compounds read low
[15] = S. cerevisiae deletion strains, locus YNL128W, strain TEP1, active compounds read low
[16] = S. cerevisiae deletion strains, locus YNL322C, strain KRE1, active compounds read low
[17] = S. cerevisiae deletion strains, locus YPL055C, strain LGE1, active compounds read low

Measured: normalized growth

CC(=C(CCOP(=O)(O)O)SC(=O)c1ccccc1)N(C=O)Cc1cnc(C)nc1N
inactive: [1] 1.01 | S. cerevisiae deletion strains, locus YBR021W, strain FUR4, active compounds read low 1.01 | [2] 1.01 | S. cerevisiae deletion strains, locus YCL029C, strain bik1, active compounds read low 1 | S. cerevisiae deletion strains, locus YDL035C, strain GPR1, active compounds read low 1.02 | S. cerevisiae deletion strains, locus YDL074C, strain BRE1, active compounds read low 1.01 | [3] 1.01 | [4] 1.02 | S. cerevisiae deletion strains, locus YDL185W, strain tfp1, active compounds read low 1.01 | S. cerevisiae deletion strains, locus YDL192W, strain arf1, active compounds read low 1.01 | S. cerevisiae deletion strains, locus YDR101C, strain arx1, active compounds read low 1 | [5] 1.01 | S. cerevisiae deletion strains, locus YDR162C, strain NBP2, active compounds read low 1.01 | S. cerevisiae deletion strains, locus YDR318W, strain mcm21, active compounds read low 1.02 | S. cerevisiae deletion strains, locus YDR388W, active compounds read low 1.01 | S. cerevisiae deletion strains, locus YDR502C, strain sam2, active compounds read low 1.01 | [6] 1.01 | S. cerevisiae deletion strains, locus YER110C, active compounds read low 1.02 | S. cerevisiae deletion strains, locus YER155C, strain BEM2, active compounds read low 1.01 | S. cerevisiae deletion strains, locus YER167W, strain BCK2, active compounds read low 1.01 | S. cerevisiae deletion strains, locus YGL078C, strain dbp3, active compounds read low 1.02 | S. cerevisiae deletion strains, locus YGL086W, strain mad1, active compounds read low 1.01 | S. cerevisiae deletion strains, locus YGL248W, strain PDE1, active compounds read low 1 | S. cerevisiae deletion strains, locus YGR135W, strain pre9, active compounds read low 1.02 | [7] 1.02 | S. cerevisiae deletion strains, locus YGR252W, strain gcn5, active compounds read low 1 | [8] 1.01 | S. cerevisiae deletion strains, locus YHR079C, strain IRE1 (second series), active compounds read low 1.01 | S. cerevisiae deletion strains, locus YHR094C, strain hxt1, active compounds read low 1.01 | S. cerevisiae deletion strains, locus YHR129C, strain ARP1, active compounds read low 1 | S. cerevisiae deletion strains, locus YHR200W, strain rpn10, active compounds read low 1.01 | S. cerevisiae deletion strains, locus YIL066C, strain RNR3, active compounds read low 1.02 | S. cerevisiae deletion strains, locus YIL073C, strain SPO22, active compounds read low 1.05 | S. cerevisiae deletion strains, locus YIL125W, strain kgd1, active compounds read low 1.01 | S. cerevisiae deletion strains, locus YIR030C, strain dcg1, active compounds read low 1.02 | S. cerevisiae deletion strains, locus YJL095W, strain BCK1, active compounds read low 1.01 | S. cerevisiae deletion strains, locus YJL134W, strain LCB3, active compounds read low 1.01 | S. cerevisiae deletion strains, locus YJL168C, strain set2, active compounds read low 1.01 | S. cerevisiae deletion strains, locus YJL187C, strain SWE1 (second series), active compounds read low 1.01 | [9] 1.01 | [10] 1.01 | S. cerevisiae deletion strains, locus YKL009W, strain mrt4, active compounds read low 1.01 | S. cerevisiae deletion strains, locus YKL068W, active compounds read low 1.02 | S. cerevisiae deletion strains, locus YKL085W, strain MDH1 (second series), active compounds read low 1.01 | S. cerevisiae deletion strains, locus YKL085W, strain MDH1, active compounds read low 1.01 | S. cerevisiae deletion strains, locus YKL190W, strain CNB1, active compounds read low 1.01 | S. cerevisiae deletion strains, locus YKR001C, strain vps1, active compounds read low 1.01 | [11] 1.02 | S. cerevisiae deletion strains, locus YLR058C, strain SHM2, active compounds read low 1.02 | S. cerevisiae deletion strains, locus YLR102C, strain apc9, active compounds read low 1.01 | [12] 0.991 | S. cerevisiae deletion strains, locus YLR268W, strain sec22, active compounds read low 1 | S. cerevisiae deletion strains, locus YLR330W, strain CHS5, active compounds read low 1.01 | S. cerevisiae deletion strains, locus YLR342W, strain FKS1 (second series), active compounds read low 1 | S. cerevisiae deletion strains, locus YLR371W, strain rom2, active compounds read low 1.02 | S. cerevisiae deletion strains, locus YLR418C, strain cdc73, active compounds read low 1.02 | S. cerevisiae deletion strains, locus YML016C, strain PPZ1, active compounds read low 1.01 | S. cerevisiae deletion strains, locus YML032C, strain rad52, active compounds read low 1.01 | S. cerevisiae deletion strains, locus YML124C, strain tub3, active compounds read low 1.01 | S. cerevisiae deletion strains, locus YMR078C, strain ctf18, active compounds read low 1.01 | S. cerevisiae deletion strains, locus YMR223W, strain ubp8, active compounds read low 1.02 | [13] 1.01 | [14] 1.03 | S. cerevisiae deletion strains, locus YNL067W, strain RPL9B, active compounds read low 1.01 | [15] 1.02 | S. cerevisiae deletion strains, locus YNL233W, strain BNI4, active compounds read low 1.03 | S. cerevisiae deletion strains, locus YNL250W, strain rad50, active compounds read low 1.01 | S. cerevisiae deletion strains, locus YNL271C, strain bni1, active compounds read low 1.02 | S. cerevisiae deletion strains, locus YNL298W, strain CLA4, active compounds read low 1.01 | S. cerevisiae deletion strains, locus YNL307C, strain MCK1, active compounds read low 1.02 | [16] 1.01 | S. cerevisiae deletion strains, locus YNR052C, strain pop2, active compounds read low 1.02 | S. cerevisiae deletion strains, locus YOL006C, strain TOP1, active compounds read low 1.01 | S. cerevisiae deletion strains, locus YOL012C, strain htz1 1.14 | S. cerevisiae deletion strains, locus YOL147C, strain pex11, active compounds read low 1.02 | S. cerevisiae deletion strains, locus YOR061W, strain CKA2, active compounds read low 1.01 | S. cerevisiae deletion strains, locus YOR069W, strain VPS5, active compounds read low 1.01 | S. cerevisiae deletion strains, locus YOR136W, strain idh2, active compounds read low 1.02 | S. cerevisiae deletion strains, locus YOR144C, strain elg1, active compounds read low 1.01 | S. cerevisiae deletion strains, locus YOR184W, strain ser1, active compounds read low 1.02 | S. cerevisiae deletion strains, locus YOR316C, strain cot1, active compounds read low 1.01 | [17] 1.01 | S. cerevisiae deletion strains, locus YPR119W, strain clb2, active compounds read low 1 | S. cerevisiae deletion strains, locus YPR141C, strain kar3, active compounds read low 1.02 | S. cerevisiae deletion strains, locus YPR163C, strain tif3, active compounds read low 1.01 | S. cerevisiae deletion strains, locus YPR167C, strain met16, active compounds read low 1.01 | S. cerevisiae deletion strains, strain wtn01, active compounds read low 1.01 | S. cerevisiae strains, strain wild type, active compounds read low 1.01

CCOC(=O)COc1ccc2c(c1)OC(C)(C)CC2=O
inactive: [1] 0.998 | [2] 0.994 | S. cerevisiae deletion strains, locus YCL061C, strain MRC1, active compounds read low 0.964 | [3] 0.993 | [4] 1.01 | [5] 0.872 | [6] 1.01 | S. cerevisiae deletion strains, locus YGR078C, strain PAC10, active compounds read low 1 | [7] 1.01 | [8] 0.947 | S. cerevisiae deletion strains, locus YHR087W, strain rtc3, active compounds read low 0.976 | [9] 0.994 | [10] 0.974 | [11] 1.05 | S. cerevisiae deletion strains, locus YLR058C, strain SHM2 (second series), active compounds read low 1 | S. cerevisiae deletion strains, locus YLR085C, strain ARP6, active compounds read low 0.965 | [12] 1.02 | S. cerevisiae deletion strains, locus YML094W, strain GIM5, active compounds read low 1.02 | S. cerevisiae deletion strains, locus YMR219W, strain ESC1, active compounds read low 0.988 | [13] 1.01 | [14] 0.986 | [15] 1.01 | S. cerevisiae deletion strains, locus YNL153C, strain GIM3, active compounds read low 0.966 | S. cerevisiae deletion strains, locus YNL298W, strain CLA4 (second series), active compounds read low 1.01 | [16] 1 | S. cerevisiae deletion strains, locus YNR030W, strain Alg12, active compounds read low 1 | [17] 0.849 | S. cerevisiae deletion strains, locus YPL241C, strain CIN2, active compounds read low 0.953 | S. cerevisiae deletion strains, locus YPR135W, strain CTF4, active compounds read low 1.03
